From PubChem
Shown are actives, neighbours in structure and some others; about 2.9% of the full set was active somewhere.
PAFAH2 inh – PAFAH2 enzyme inhibitors, primary screen, biochemical, fluorescence polarization, human; recombinant PAFAH2, FP-rhodamine activity probe; inhibition, % at 3.39 µM; AID 492956, 2010; Platelet-activating factor acetylhydrolase 2, cytoplasmic (Homo sapiens), Q99487; actives 0.99% (n = 340,000);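 active = inhibition above the mean over all tested compounds plus 3 SD, cut at about 30% in these data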;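 also: inhibitors block probe labeling of enzyme so polarization drops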
ZTA DNA inh – counter-screen for EBNA-1 inhibitors: inhibitors of Epstein-Barr virus ZTA; inhibition, % at 11 µM; actives 0.15% (n = 320,000); P03206; AID 2234; ZTA-DNA binding, fluorescence polarization; in the data active = inhibition above about 33%
Target sequence (P03206 whole entry, looked up): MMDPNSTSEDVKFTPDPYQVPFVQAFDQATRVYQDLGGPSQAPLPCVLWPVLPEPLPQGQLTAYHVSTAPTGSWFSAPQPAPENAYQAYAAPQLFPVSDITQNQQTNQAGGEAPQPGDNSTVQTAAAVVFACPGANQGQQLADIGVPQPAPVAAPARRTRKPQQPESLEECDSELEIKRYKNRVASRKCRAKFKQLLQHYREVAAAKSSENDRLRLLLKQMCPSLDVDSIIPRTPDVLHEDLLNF
PAFAH1B3 inh – PAFAH1B3 enzyme inhibitors, primary screen, biochemical, fluorescence polarization, human; Platelet-activating factor acetylhydrolase IB subunit alpha1 (Homo sapiens), Q15102; recombinant PAFAH1B3, FP-rhodamine probe; inhibition, % at 3.39 µM; actives 0.28% (n = 340,000); AID 492972, 2010;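 active = inhibition above the screen-wide average of all tested compounds plus 3 SD, cut at about 25% in these data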
EBNA-1 inh – EBNA-1 DNA-binding inhibitors, primary screen, biochemical, fluorescence polarization | inhibition, % at 14.8 µM | actives 0.34% (n = 300,000) | AID 1950, 2009; in the data active = inhibition above about 28%
PAFAH1B2 inh – PAFAH1B2 enzyme inhibitors, primary screen, biochemical, fluorescence polarization, human. recombinant PAFAH1B2, FP-rhodamine activity probe. Platelet-activating factor acetylhydrolase IB subunit alpha2 (Homo sapiens), P68402. inhibition, % at 3.39 µM. AID 492953, 2010. actives 1.2% (n = 340,000);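 active = inhibition above the mean of all tested compounds plus 3 SD, cut at about 24% in these data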
Target sequence (P68402 whole entry, looked up): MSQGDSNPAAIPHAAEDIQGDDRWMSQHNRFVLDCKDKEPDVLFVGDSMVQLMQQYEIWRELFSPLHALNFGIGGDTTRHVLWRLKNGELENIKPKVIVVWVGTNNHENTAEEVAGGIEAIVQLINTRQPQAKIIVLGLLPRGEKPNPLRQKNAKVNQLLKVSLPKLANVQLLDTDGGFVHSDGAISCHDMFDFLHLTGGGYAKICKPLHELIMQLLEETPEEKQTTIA
pPAFAH FP inh – pPAFAH enzyme inhibitors, primary screen, biochemical, fluorescence polarization, human. Platelet-activating factor acetylhydrolase (Homo sapiens), Q13093. actives 1.5% (n = 330,000). inhibition, % at 3.39 µM. AID 463082, 2010. recombinant pPAFAH, FP-rhodamine probe fluorescence polarization;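 active = inhibition above the mean inhibition across the screen plus 3 SD, cut at about 25% in these data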;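 also: inhibitors block binding of the rhodamine activity-based probe so polarization drops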
PAFAH2 FP conf – PAFAH2 enzyme inhibitors, confirmation, biochemical, fluorescence polarization, human | shares compounds with PAFAH2 inh | recombinant PAFAH2, FP-rhodamine activity probe | inhibition, % at 3.39 µM | actives 65% (n = 2,300);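 active = mean inhibition over three repeats above a set limit taken from the earlier primary screen, cut at about 30% in these data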;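 also: inhibitor blocks binding of rhodamine activity probe so polarization falls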
Of the large screens only hits and unclear results are named; the others gave an inactive call (follow-up assays come after a bar, where shown).

CNC(=O)COC(=O)c1ccc(NS(=O)(=O)c2ccc3c(c2)OCCO3)cc1	none
Cc1cc(C)nc(SCC(=O)N/N=C/c2cc(C)n(-c3ccccc3C)c2C)n1	none
Cc1cc(C(=O)Nc2ccc(Cl)c(S(=O)(=O)N3CCOCC3)c2)c2ccccc2n1	none (no result: EBNA-1 inh)
O=C(COC(=O)c1ccccc1)NCc1cccs1	PAFAH2 inh 36.4 | PAFAH2 FP conf inactive
COc1ccc(C(=O)NCC(=O)OCC(=O)NC2CCCC2)cc1	none
CCN(CC)S(=O)(=O)c1ccc(C)c(NC(=O)COC(=O)c2ccc(C)c(S(=O)(=O)N3CCOCC3)c2)c1	PAFAH2 inh 80.8 | PAFAH2 FP conf 60.9
O=C(COC(=O)C1CC1)NCc1ccccc1Cl	PAFAH2 inh 58 | PAFAH2 FP conf 52
O=C(COC(=O)/C=C/c1ccc(OC(F)F)cc1)NC1CCCCCC1	PAFAH2 inh 75 (no result: ZTA DNA inh, EBNA-1 inh) | PAFAH2 FP conf 70
Cc1nc(S/C(=C/c2ccc(-c3cccc(Cl)c3)o2)C(=O)O)n[nH]1	PAFAH2 inh 46 | PAFAH2 FP conf 32
CCOC(=O)c1ccc(NC(=O)CSc2nnc(CNc3ccc(C)cc3)n2C)cc1	none
COc1ccc(C(=O)OCC(=O)NC2CC2)cc1F	PAFAH2 inh 49.4 (no result: ZTA DNA inh, EBNA-1 inh) | PAFAH2 FP conf 30.5
Cc1nc2cc(C(F)(F)F)ccc2n1CCNc1nc(-c2ccc([N+](=O)[O-])c(Cl)c2)cs1	none
O=C(COC(=O)c1cc(=O)[nH]c2ccccc12)NC1CCCCC1	none (no result: ZTA DNA inh, EBNA-1 inh)
CCCn1c(NC(=O)c2ccc([N+](=O)[O-])o2)nc2ccccc21	none
O=C(c1cccc(C(F)(F)F)c1)N1CCN(CCc2ccccc2)CC1	none
O=C(OCn1nnc2ccccc2c1=O)c1ccc(O)cc1	PAFAH2 inh 33 | PAFAH2 FP conf inactive
CCOc1ccc(C(=O)OCn2nnc3ccccc3c2=O)cc1OC	PAFAH2 inh 63 | PAFAH2 FP conf 52
CC1CCN(S(=O)(=O)c2ccc(C(=O)NCc3ccc4c(c3)OCO4)cc2)CC1	none
Cc1ccc(S(=O)(=O)N2CCOCC2)cc1NC(=O)COC(=O)c1ccc2c(c1)OCO2	PAFAH2 inh 63.6 | PAFAH2 FP conf 51.6
Cc1ccc(C(=O)OCC(=O)Nc2cc(S(=O)(=O)N3CCOCC3)ccc2C)cc1	PAFAH2 inh 68.5 | PAFAH2 FP conf 60.6
CCOc1ccc(-n2cc(-c3ccc(OC)c(OC)c3)[nH]c2=S)cc1	none
COc1ccc(-n2c(=S)[nH]c3cc(C(=O)N4CCN(c5ccccc5)CC4)ccc3c2=O)c(OC)c1	none
O=C(CNC(=O)c1cccc(F)c1)OCCOc1cccc(Cl)c1	none
O=C(O)c1ccc(Cl)c(S(=O)(=O)Nc2cccc(C(=O)Nc3cccc(C(F)(F)F)c3)c2)c1	none
O=C(COC(=O)c1ccc2c(c1)OCCO2)Nc1cc(S(=O)(=O)N2CCOCC2)ccc1Cl	PAFAH2 inh 64.1 | PAFAH2 FP conf 44.5
COc1ccc(C(=O)OCC(=O)NCC2CCCO2)cc1S(=O)(=O)N1CCCc2ccccc21 (centres undefined)	PAFAH2 inh 34 | PAFAH2 FP conf inactive
C/C(=N/NC(=O)c1cc(-c2cccc([N+](=O)[O-])c2)n[nH]1)c1cccc(O)c1	none
Cc1cc(NC(=O)CS(=O)(=O)c2ccc(Cl)cc2)no1	none
O=C(COC(=O)CCC(=O)c1cccs1)NC1CCCCC1	none (no result: EBNA-1 inh)
CC1CCc2sc(C(=O)OCC(=O)NCc3ccccc3)cc2C1 (centres undefined)	PAFAH2 inh 38 | PAFAH2 FP conf 40
CC(NC(=O)COC(=O)c1ccccc1SCC(=O)N1CCCC1)c1ccccc1 (centres undefined)	PAFAH2 inh 51 | PAFAH2 FP conf 42
O=C(COC(=O)CC(c1ccccc1)c1ccccc1)Nc1cccc(F)c1	PAFAH2 inh 77 | PAFAH2 FP conf 69
O=C(CN1C(=O)C2CC=CCC2C1=O)Nc1nnc(SCc2c(Cl)cccc2Cl)s1 (centres undefined)	PAFAH2 inh 77.8 | PAFAH2 FP conf 74.3
COCCCn1c(=O)c2sccc2n2c(CCCC(=O)N(C)Cc3ccco3)nnc12	none
CCOc1ccccc1NC(=O)c1cc(S(=O)(=O)N2CCOCC2)ccc1C	none
O=C(COC(=O)/C=C/c1cccs1)Nc1ccc2ccccc2c1	PAFAH2 inh 56 | PAFAH2 FP conf 51
